Data: the supplement of paper PMC3724861
Shown is part of a subset that was picked to be rich in hits. No count for the full screen is at hand. A number with no mark means an inactive call.

The sequences below were run on T1, Caupolican (Caup) homeodomain DNA-binding domain (assay: PBM E-score (8-mer, recovered from the published 9-mer minima) (E-score (dimensionless, -0.5 to 0.5)); Drosophila protein; higher = stronger relative binding preference, active = 0.31 or more).
T1 sequence: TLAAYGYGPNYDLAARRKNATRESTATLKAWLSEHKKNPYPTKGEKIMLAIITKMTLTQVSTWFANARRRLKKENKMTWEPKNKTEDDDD
How it was run: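 Caup's homeodomain DNA-binding domain (residues 214-303) was produced by in vitro transcription and translation and applied at 100 nM to custom-designed protein binding microarrays. Each value is an enrichment score giving relative binding preference for a short DNA word; higher means stronger. Published 9-mer scores were the minimum of their two constituent 8-mer scores, and the 8-mer values were recovered from those minima. A cutoff of 0.31 marks candidate binding sequences.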

Row | Sequence | PBM E-score
1 | ACATGACC | 0.303
2 | CCGGGTGC | -0.287
3 | AAGATTGC | -0.00712
4 | AGTACAAG | 0.416 (active)
5 | GCAACAAC | 0.205
6 | GGTCTCCA | -0.147
7 | AAGTTATG | 0.185
8 | ATTGGGAG | -0.0672
9 | AACGGGTA | 0.0722
10 | ATATGCGA | 0.0126
11 | CGAATTGC | -0.0371
12 | GGTATGTA | 0.277
13 | CGTAAACG | -0.0383
14 | CAACATAC | 0.302
15 | ACATCACG | 0.217
16 | CAATACAC | 0.271
17 | ATAACAAG | ≥ 0.373 (active)
18 | ATGTGTTG | 0.34 (active)
19 | GCATACAC | 0.208
20 | ACCATGCT | 0.14
21 | AGTCAGAC | -0.0283
22 | GACATACC | 0.169
23 | ATTTGGAC | 0.134

Row | Sequence | PBM E-score
24 | AGACAAGA | 0.256
25 | AACAAGCG | 0.237
26 | CGACATCA | 0.284
27 | CCGGCTCA | -0.123
28 | ACACGATC | 0.254
29 | ACTATCAG | 0.083
30 | AATGTTCG | 0.154
31 | ATAGGGTG | -0.0464
32 | GGCAAGTA | 0.101
33 | AGCTGAGG | -0.169
34 | ACCTAGAA | 0.08
35 | ACATGATG | 0.351 (active)
36 | ATGAACAT | 0.326 (active)
37 | ACATATAG | 0.256
38 | TCATGCCA | 0.0318
39 | GGCATGAA | 0.0161
40 | ATCTTGTG | 0.18
41 | GTATTACA | 0.288
42 | CACATAAA | 0.121
43 | ATGTCAAG | 0.309
44 | AGGTAATA | 0.0994
45 | CCTGTAAA | 0.131
46 | GACATGTC | 0.437 (active)

Row | Sequence | PBM E-score
47 | CCATGTAA | 0.404 (active)
48 | AAGTAATT | 0.18
49 | ACGTGTAA | ≥ 0.394 (active)
50 | ATATACAT | 0.367 (active)
51 | AAAGTGGT | 0.0391
52 | TATGTTAA | 0.314 (active)
53 | AGATCGGA | 0.0416
54 | CCATGAAA | 0.00449
55 | ATCAAGAT | 0.0803
56 | AAGGGGTG | -0.101
57 | CAAACACG | 0.315 (active)
58 | TATACAAA | 0.264
59 | CCGAGCAG | -0.0223
60 | GCACAACA | 0.211
61 | ACAAGGAA | 0.247
62 | AGGTGTTA | 0.207
63 | GCACAAGA | 0.0557
64 | CGCCCCAG | -0.238
65 | ATGAGCGA | -0.0133
66 | AACATTTA | 0.275
67 | CATTACAC | 0.311 (active)
68 | ATTGAAAA | 0.0968
69 | AACACACT | 0.256

Row | Sequence | PBM E-score
70 | AGTTACCA | 0.113
71 | AGCAGTCG | -0.15
72 | ACTTGACC | -0.0545
73 | ACATACAT | 0.427 (active)
74 | CAAACACC | 0.126
75 | GAGATAGC | -0.0575
76 | GTCGTACA | 0.352 (active)
77 | GTCTTGCA | 0.0651
78 | GACATGAC | 0.394 (active)
79 | ACTGCGAA | -0.0547
80 | CTGTTTTA | 0.107
81 | GTGTTGCA | 0.184
82 | CACAACAA | 0.29
83 | GCCGGGGA | -0.241
84 | TCTTGCAA | 0.0461
85 | CTTAATCA | 0.013
86 | CTCTTCTA | -0.00512
87 | ATATGATC | 0.134
88 | AACATATC | 0.303
89 | GTTGTGTA | 0.298
90 | CAAATGTC | 0.141
91 | AGTTCAAC | 0.0449
92 | GGATCTCA | -0.137

Row | Sequence | PBM E-score
93 | AGTTGTAC | 0.308
94 | CCTGTATA | 0.142
95 | AATGCACT | 0.108
96 | TAACACCA | 0.247
97 | AACACATT | 0.264
98 | AAGGTTAG | -0.0357
99 | TACACATA | 0.343 (active)
100 | TCGTACAA | ≥ 0.37 (active)
101 | TATTGTAA | 0.275
102 | GCATGGCA | -0.0563
103 | TGTCAACA | ≥ 0.324 (active)
104 | GGAGTTAC | 0.0415
105 | CGACAAGC | 0.224
106 | CTTACAAG | 0.343 (active)
107 | AGGTAAAA | 0.0159
108 | GTTCATGA | 0.115
109 | AAACAATG | 0.256
110 | ATGTTTAG | 0.284
111 | CCATCATA | 0.02
112 | CTGTAATC | 0.162
113 | ATCCATGA | 0.0343
114 | AAATGTTC | 0.247
